Experiments:
Conditions in all cases: concentration: 1 μM, replicates: in singlicate; n = 1
MKK7 = system: MKK7
MKNK1 = system: MKNK1
MKNK2 = system: MKNK2
MLCK = system: T1, MLCK
T1 construct: gene MYLK3

MLK1 = system: T2, MLK1
T2 construct: gene MAP3K9

MLK2 = system: MLK2
MLK3 = system: MLK3
MRCKA = system: MRCKA
MRCKB = system: T3, MRCKB
T3 construct: gene CDC42BPB

MST1R = system: MST1R
MST1 = system: T4, MST1
T4 construct: gene STK4

MST2 = system: T5, MST2
T5 construct: gene STK3

MST3 = system: T6, MST3
T6 construct: gene STK24

MST4 = system: MST4
MTOR = system: MTOR
MUSK = system: MUSK
MYLK2 = system: MYLK2
MYLK4 = system: MYLK4
MYLK = system: MYLK
MYO3A = system: MYO3A
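Also: KINOMEscan kinase panel screen.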

Structure (SMILES) | %Inh (MKK7) [%] | %Inh (MKNK1) [%] | %Inh (MKNK2) [%] | %Inh (MLCK) [%] | %Inh (MLK1) [%] | %Inh (MLK2) [%] | %Inh (MLK3) [%] | %Inh (MRCKA) [%] | %Inh (MRCKB) [%] | %Inh (MST1R) [%] | %Inh (MST1) [%] | %Inh (MST2) [%] | %Inh (MST3) [%] | %Inh (MST4) [%] | %Inh (MTOR) [%] | %Inh (MUSK) [%] | %Inh (MYLK2) [%] | %Inh (MYLK4) [%] | %Inh (MYLK) [%] | %Inh (MYO3A) [%]
Cc1ccc(NC(=O)c2ccnc(N3CCN(C)CC3)c2)cc1-c1ccc(C(=O)NCC2CC2)cc1 [GW775604] | 0 | 2 | 0 | 16 | 0 | 21 | 0 | 0 | 0 | 0 | 27 | 11 | 0 | 0 | 0 | 4 | 0 | 0 | 0 | 0
Cc1cn2c(=O)cc(N3CCOCC3)nc2n1Cc1cccc(Cl)c1Cl [GSK2334006] | 29 | 2 | 10 | 0 | 0 | 2 | 38 | 6 | 8 | 28 | 14 | 0 | 0 | 0 | 37 | 27 | 32 | 9 | 8 | 0
CNc1ncnc2[nH]ncc12 [SKF-18355] | 0 | 0 | 0 | 1 | 1 | 0 | 2 | 0 | 0 | 0 | 36 | 0 | 0 | 0 | 17 | 14 | 3 | 5 | 0 | 0
COc1cc2ncn(-c3cc(OCc4sccc4Cl)c(C(N)=O)s3)c2cc1OC [GSK448459] | 0 | 0 | 0 | 10 | 0 | 0 | 0 | 4 | 0 | 38 | 21 | 68 | 0 | 0 | 11 | 7 | 31 | 72 | 37 | 12
O=C(NCCCN1CCOCC1)c1cccc(Nc2nccc(Nc3ccc(Oc4ccccc4)cc3)n2)c1 [GW663929] | 0 | 0 | 29 | 0 | 0 | 0 | 18 | 4 | 0 | 37 | 0 | 34 | 14 | 0 | 12 | 2 | 0 | 25 | 0 | 35
CN(C1=C(c2ccccc2)C(=O)NC1=O)c1ccccc1 [SB-334860] | 47 | 5 | 8 | 0 | 0 | 0 | 19 | 18 | 0 | 12 | 0 | 6 | 7 | 0 | 28 | 0 | 11 | 19 | 11 | 33
COc1ccc(CNC(=O)NC2CCN(c3ccnc(Nc4ccc(OC)cc4)n3)C2)cc1 (centres unmarked) [GSK1379727] | 14 | 0 | 0 | 0 | 0 | 0 | 0 | 0 | 4 | 40 | 0 | 0 | 0 | 0 | 13 | 7 | 8 | 0 | 22 | 18
Cc1c2ccc(N(C)c3ccnc(Nc4cccc(S(N)(=O)=O)c4)n3)cc2nn1Cc1ccccc1.Cl.Cl [GW787226] | 15 | 0 | 0 | 0 | 0 | 50 | 26 | 0 | 0 | 0 | 32 | 13 | 0 | 0 | 0 | 33 | 0 | 0 | 0 | 0
O=C(NCCNc1ccnc(Nc2ccc(F)cc2)n1)Nc1ccccc1F [GSK1379880] | 0 | 0 | 5 | 0 | 0 | 0 | 0 | 21 | 3 | 50 | 0 | 0 | 0 | 0 | 10 | 5 | 1 | 0 | 9 | 0
O=c1cc(N2CCOCC2)nc2n(Cc3cccc(F)c3)ccn12 [GSK2297430] | 0 | 0 | 10 | 0 | 2 | 0 | 28 | 0 | 0 | 8 | 23 | 0 | 3 | 0 | 52 | 3 | 0 | 0 | 4 | 0
